Source: PubChem
hgDAF12 agonist – H. glycines DAF-12 receptor agonists, primary screen, cell-based, luminescence, HEK293, GAL4 fusion, UAS-luciferase; AID 687014, 2013; HEK293 GAL4-hgDAF12 UAS-luciferase reporter, agonist luminescence; normalized to butyrate control; 1.8% of 370,000 active; activation, % at 6.8 µM;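 active = activation above a cutoff set at the mean of all screened compounds plus 3 SD, cut at about 10% in these data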;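 note: 0% = DMSO wells and 100% = sodium butyrate wells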
DAX1 inh-1 – DAX1 (NR0B1) inhibitors on StAR promoter, primary screen, cell-based, luminescence, SF-1 (NR5A1), full-length DAX-1; 1.1% of 370,000 active; AID 652010, 2013; HEK293T StAR-luciferase reporter, SF-1/DAX-1 repression relief; inhibition, % at 6.8 µM;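 active = inhibition above the mean over all tested compounds plus 3 SD, cut at about 3.6% in these data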;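 note: 0% = DAX-1 cells with DMSO and 100% = cells lacking DAX-1 with DMSO; higher inhibition means more luminescence from relief of DAX-1 repression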
ssDAF12 agonist – S. stercoralis DAF-12 nuclear receptor activators, primary screen, cell-based, luminescence, HEK293, GRIP1 co-expression, lit1-tk-luc | Nuclear hormone receptor DAF-12 (Strongyloides stercoralis) | HEK293 ssDAF-12/GRIP1 lit1-tk-luc reporter; % of 3 µM dafachronic acid response | activation, % at 6.8 µM | 1% of 370,000 active | AID 652126, 2013;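 active = activation above the mean over all tested compounds plus 3 SD, cut at about 0.9% in these data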;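 note: 0% = DMSO-only wells and 100% = 3 µM delta7-dafachronic acid wells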
DAX1 inh-2 – DAX1 (NR0B1) inhibitors, primary screen, cell-based, HEK293, Gal4-DAX1, luciferase luminescence. Nuclear receptor subfamily 0 group B member 1 (Homo sapiens), P51843. HEK293 Gal4-DAX1 luciferase reporter. inhibition, % at 6.75 µM. 0.99% of 340,000 active. AID 504766, 2011;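 active = inhibition above the mean over all tested compounds plus 3 SD, cut at about 4.2% in these data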;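 note: 0% = DAX1-transfected cells with DMSO and 100% = empty-vector control cells with DMSO; inhibition shows as a rise in luminescence from relieved DAX1 repression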
Target sequence (P51843 207-470 limits assumed): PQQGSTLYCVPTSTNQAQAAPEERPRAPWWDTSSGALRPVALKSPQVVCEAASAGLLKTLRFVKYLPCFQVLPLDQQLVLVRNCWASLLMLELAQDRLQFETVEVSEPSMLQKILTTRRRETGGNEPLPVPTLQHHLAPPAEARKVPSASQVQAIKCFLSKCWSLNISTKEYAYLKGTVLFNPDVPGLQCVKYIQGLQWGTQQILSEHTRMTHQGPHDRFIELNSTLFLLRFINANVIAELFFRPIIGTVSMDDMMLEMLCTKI
AHR activator – AHR activators, primary screen, cell-based, luminescence, luciferase reporter, human; Aryl hydrocarbon receptor (Homo sapiens), P35869; AHR-responsive luciferase reporter cells; activation, % at 5 µM; 2.5% of 320,000 active; AID 2796, 2010; in the data active = activation above about 47%;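 note: 0% = vehicle wells and 100% = reference agonist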
hcDAF12 agonist – H. contortus DAF-12 nuclear receptor activators, primary screen, cell-based, luminescence, HEK293, lit1-tk-luc reporter; HEK293 hcDAF-12 lit1-tk-luc reporter; 0% DMSO, 100% Δ7-dafachronic acid; activation, % at 6.8 µM; 1.4% of 370,000 active; AID 652067, 2013;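 active = activation above the mean of all tested compounds plus 3 SD, cut at about 5.5% in these data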;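 note: 100% = response to 3 µM Δ7-dafachronic acid high control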
* marks the source's active call; other numbers are inactive results; . = not tested or not shown. A selection: hits, their analogues and other compounds. The true share with any hit is near 5.7%.

SMILES | hgDAF12 agonist | DAX1 inh-1 | ssDAF12 agonist | DAX1 inh-2 | AHR activator | hcDAF12 agonist
O=S(=O)(Nc1cccc2ccccc12)c1ccccc1 | 1.1 | -0.6 | -1.3 | 0.9 | 8.7 | 0.6
COc1cc(C(=O)O[C@H]2CC(C)=CC[C@@]3(C)CC[C@@](O)(C(C)C)[C@H]23)ccc1O | 2.4 | 0.3 | -1.7 | 3.2 | 1.9 | -2.1
CSCCC(N=C(NS(=O)(=O)c1ccc(Br)cc1)c1ccccc1)C(=O)O (configuration not stated) | 3.6 | 0.9 | -1.5 | -0.9 | 1.2 | -0.9
Cn1cccc1C(=O)OCc1cc(-c2ccco2)on1 | 10.2 | 4.3* | -0.1 | 2.9 | -0.8 | 1.8
CC(C)C[C@H]1CNC(=S)N1CC1CCCN1C[C@H](Cc1ccc(O)cc1)N1C[C@H](Cc2ccccc2)N(CC2CCCCC2)C1=S (some centres not stated) | -2.3 | 0.7 | -0.5 | -1.5 | . | 0.1
N#C/C(=C\c1ccc(N2CCCCC2)o1)C(N)=O | 3.4 | -0.4 | -1.4 | -1.1 | 1.1 | 1.1
c1ccc(C[n+]2c(-c3ccccc3)csc2Nc2ccccc2)cc1 | 8.2 | 1.8 | 0.3 | 3.0 | 7.8 | 2.5
CSc1ccccc1OCc1cc(C(=O)NCc2cccc(C)n2)no1 | 11.0* | 3.2 | -0.8 | 2.1 | 46.3 | 4.2
CCCC(=O)Nc1cnc(NC(=O)c2cccc(F)c2)cc1C | 12.6* | 2.7 | 0.7 | -0.6 | 8.6 | 4.1
O=C(NCC1CCCO1)c1cc(-c2ccc(Cl)cc2Cl)on1 (configuration not stated) | 8.9 | 2.7 | 0.0 | 0.1 | -12.1 | 1.5
O=C(OCc1cn(Cc2ccc(F)c(F)c2)nn1)N1CCCC1 | -3.3 | -0.3 | -0.2 | . | . | -0.4
CCCCn1cnc(C(=O)OCC)c1N | 4.1 | -0.4 | -0.4 | -0.8 | 2.4 | 0.2
COC(=O)N1C[C@H](OCc2ccccc2)[C@H]2C[C@@H]1c1ccccc1O2 | -3.2 | -0.5 | -0.9 | . | . | -2.6
C/C(=N\NC(=O)c1ccn(C)n1)c1ccco1 | 5.7 | 1.0 | -0.5 | 1.1 | 9.3 | 3.4
CCOC(=O)CSc1nc2ccccc2c(=O)n1NC(=O)c1ccccc1 | 11.4* | 3.9* | 1.1* | 0.1 | -1.8 | 3.5
O=C(O)CC1(c2ccccc2)C(=O)c2ccccc2C1=O | -1.1 | -0.2 | -0.9 | -0.3 | -2.1 | -1.1
Cc1cccc(NC(=O)C(=O)NCC2CCCO2)c1 (configuration not stated) | 12.7* | 3.8* | -0.8 | 0.1 | 12.6 | 2.6
COCCN(C(=O)CSc1nc2ccccc2s1)c1c(N)n(Cc2ccccc2)c(=O)[nH]c1=O | 0.6 | 0.7 | 0.4 | 3.0 | . | 6.5*
O=C(Nc1ccc(F)cc1F)C1(c2cccs2)CCOCC1 | 0.1 | -0.7 | 0.0 | 4.5* | 1.2 | -0.9
Cc1ccc(C(C(=O)NC2CCCCC2)N(CCCN2CCOCC2)C(=O)c2snc(C(N)=O)c2N)cc1 (configuration not stated) | -0.7 | -0.1 | -1.1 | -0.3 | -2.2 | 0.0
COc1cccc(C(=O)COC(=O)CCC(=O)c2ccccc2)c1 | 1.2 | -0.5 | -0.8 | 0.0 | 0.7 | -3.0
CC(C)[C@@H]1Cc2[nH]n(C)c(=O)c2[C@H](c2ccc(F)cc2)O1 | -2.5 | 4.1* | -0.4 | . | . | 3.2
CN(C)S(=O)(=O)c1ccc(Cl)c(NC(=O)COc2ccccc2[N+](=O)[O-])c1 | -1.4 | -0.8 | 0.9* | 0.7 | 6.6 | -1.2
CCN1CCN(c2ccc(NC(=O)c3ccco3)cc2Cl)CC1 | 6.7 | 0.8 | -0.1 | 0.8 | -1.6 | 0.6
CC(C)C[C@H](N)C(=O)N1CCC(C(=O)N[C@H](C(=O)NC(C)c2ccccc2)C(C)C)CC1 (some centres not stated) | 0.4 | 0.9 | -0.6 | 5.5* | 0.6 | -0.2
SMILES | hgDAF12 agonist | DAX1 inh-1 | ssDAF12 agonist | DAX1 inh-2 | AHR activator | hcDAF12 agonist
O=C(CSc1nnc(-c2ccncc2)n1Cc1ccco1)Nc1nc(-c2ccccc2)cs1 | 2.1 | -1.2 | -0.3 | -3.3 | 47.7* | 1.5
CS(=O)(=O)Nc1ccc(-c2cnc3cccnn23)cc1 | 11.5* | -0.7 | -0.7 | . | . | 1.2
Cn1nc(-c2ccc(Cl)cc2)c2cc(C(=O)NCC3CCCO3)sc21 (configuration not stated) | -1.4 | 0.2 | -0.1 | -1.5 | 56.9* | 1.4
CCC1(C)OC(=O)N2CCc3c(C)[nH]c4c(C)ccc(c34)C21C (configuration not stated) | 2.1 | -2.5 | -0.7 | 0.3 | 61.6* | -0.6
COc1ccc(-c2[nH]c(-c3ccc4c(c3)OCO4)nc2-c2ccccc2)cc1 | -3.2 | -0.6 | -1.9 | -1.1 | 73.7* | -1.1
COc1ccc(C)cc1NC(=O)c1nn(C)cc1Br | 0.5 | -0.8 | -1.2 | 0.2 | 60.0* | -0.1
COCCNC(=O)C1(C)CCCN(C(=O)Cc2ccc3ccccc3c2)C1 (configuration not stated) | 1.0 | -0.4 | -1.6 | . | . | 0.2
O=C1N/C(=C/c2ccc(N3CCOCC3)cc2)C(=O)N1Cc1ccc(F)cc1 | -0.3 | 0.1 | -1.7 | 1.9 | 50.9* | 1.3
O=C(Nc1ccc(Cl)c(Cl)c1)c1csc(-c2ccccc2)n1 | -0.9 | -0.4 | -1.5 | 0.7 | 74.0* | 2.2
COc1cc(CNCCCCO)ccc1OCc1ccccc1F | 10.9* | 1.2 | -0.6 | -0.4 | 10.9 | 1.1
O=C(Nc1ccc2c(c1)OCO2)[C@@H]1[C@@H]2C(=O)N(C3CCCCC3)C(=O)[C@@H]2C2c3ccccc3C=CN21 (some centres not stated) | -0.9 | 0.3 | -0.6 | . | 53.5* | 1.1
Cc1ccc(S(=O)(=O)SCCCSS(=O)(=O)c2ccc(C)cc2)cc1 | -1.9 | -0.8 | -0.8 | -0.9 | . | -0.6
Cc1ccc(S(=O)(=O)NC(C)(C)C)cc1C(=O)OC(C)C(=O)NC1CC1 (configuration not stated) | 2.4 | -0.5 | -1.1 | -1.1 | -2.7 | -0.8
CCn1cc(C2=NC(CC(C)C)CO2)c2ccccc21 (configuration not stated) | -1.0 | 0.1 | -1.7 | 0.5 | 66.7* | -0.8
CCn1c(SCC(=O)N2CC(C)OC(C)C2)nc2c([nH]c3ccccc32)c1=O (configuration not stated) | 1.2 | 0.4 | 0.2 | 1.1 | 49.9* | 6.5*
O=C(O)c1ccccc1-c1cc2ccccc2[nH]1 | -2.1 | -0.7 | -1.3 | 0.0 | -0.6 | -2.3
CN1CCN(c2ccccc2NC(=O)c2cc3ccccc3o2)CC1 | -1.0 | -1.2 | 0.4 | -0.8 | 19.5 | 3.9
COc1ccc(C2=CSC(/N=C/c3ccc(F)cc3)=NN2)cc1 | 1.9 | -0.2 | -0.7 | -1.1 | 69.8* | -0.5
Cc1c(C(=O)NNC(=S)Nc2ccc(S(N)(=O)=O)cc2)oc2ccccc12 | -1.8 | -0.8 | -0.5 | 0.1 | -4.3 | -0.2
NC(=O)C1C(=O)c2ccccc2C1(C[N+](=O)[O-])c1ccccc1 (configuration not stated) | -1.8 | 1.3 | -0.1 | -0.5 | . | 5.8*
CC(C)(C)c1ccc(C(=O)N2CCCC2)s1 | 1.9 | 0.7 | -0.3 | 5.8* | -9.0 | 0.2
COc1cc(C(=O)OCC(=O)N2CCOCC2)c([N+](=O)[O-])cc1OC | -2.3 | -0.4 | -1.1 | -0.6 | -0.8 | -2.3
